From PubChem BioAssay (NCATS)
Results filed as inconclusive are left out. Entries that show only a call come without a potency. Activity calls are given as the source filed them. Calls follow the shape of the dose curve; as a rule, active = well fitted curve in the direction sought with a large enough effect; inconclusive = small, poorly fitted or top-dose-only effect, or another doubt; inactive = no such curve, though single readings can be large; an effect the other way counts as inactive or inconclusive.

Assay: S16 Schwann cell viability assay (CellTiter-Glo assay) (AID 624031); also: nearly all actives have a fitted effect of over 70% in size
Conditions: S16 rat Schwann cells viability, 24 h; series mostly up to 57.5 µM
Summary of the method: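 Counter-screen for cytotoxicity: parental S16 rat Schwann cells lacking the PMP22 reporters, treated 24 h with compound, viability from cellular ATP by CellTiter-Glo luminescence, normalized to DMSO (0%) and no-cell wells.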
Potency is read from the fitted curve at half-maximal effect.

Row | Compound | Potency
1 | CC(C)=CCOc1ccc(/C=C/C(=O)c2ccc(OCC=C(C)C)cc2OCC(=O)O)cc1 | inactive
2 | COc1cc([C@H]2Oc3cc([C@H]4Oc5cc(O)cc(O)c5C(=O)[C@@H]4O)ccc3O[C@@H]2CO)ccc1O | inactive
3 | COc1ccc(C(=O)c2ccccc2)c(O)c1 | inactive
4 | O=C(NCCc1c[nH]c2ccccc12)c1cccnc1 | inactive
5 | CCCCCCCCCCCCCCCC(=O)O | inactive
6 | CNCCCCOc1ccccc1Cc1ccccc1 | 28.7 µM (active)
7 | CC[C@H](c1ccc(O)cc1)[C@@H](CC)c1ccc(O)cc1 | inactive
8 | CCCCCCCCOc1ccc(C(=O)c2ccccc2)c(O)c1 | inactive
9 | CCc1oc2ccccc2c1C(=O)c1cc(I)c(O)c(I)c1 | inactive
10 | Oc1c(Cl)cc(Cl)c(Cl)c1Cc1c(O)c(Cl)cc(Cl)c1Cl | inactive
11 | CCOc1cc(OCC)c(C(=O)CCC(=O)O)cc1OCC | inactive
12 | C#C[C@]1(O)CC[C@H]2[C@@H]3CCC4=Cc5oncc5C[C@]4(C)[C@H]3CC[C@@]21C | inactive
13 | CCc1oc2ccccc2c1C(=O)c1cc(Br)c(O)c(Br)c1 | inactive
14 | N/C(=N\N=C\c1ccc(Cl)cc1)N/N=C/c1ccc(Cl)cc1 | inactive
15 | O=C(O)C1(C(=O)O)CCC1.[NH2-].[NH2-].[Pt+2] | inactive

Assay: S16 Schwann cell PMP22 intronic element firefly luciferase assay (AID 624032); also: nearly all actives have a fitted effect of over 30% in size
Conditions: S16 rat Schwann cells, PMP22 element FLuc, 24 h; series mostly up to 57.5 µM
Summary of the method: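 Rat S16 Schwann cells stably carrying a PMP22 intronic element-driven Fluc reporter were seeded overnight, then exposed to compounds for 24 h at 37 °C. Luminescence was normalized to PTC124 (positive control) and DMSO (0% activity).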

Row | Compound | Potency
16 | O=C(Nc1ncc([N+](=O)[O-])s1)c1cccs1 | inactive
17 | COc1ccc(C(=O)c2ccccc2)c(O)c1 | inactive
18 | CC(C)NCC(O)c1ccc2ccccc2c1 (centres undefined) | inactive
19 | NC(=S)N/N=C/c1cccnc1 | inactive
20 | O=C(NCCc1c[nH]c2ccccc12)c1cccnc1 | inactive
21 | NCc1ccccc1Sc1ccccc1CO | inactive
22 | C=C[C@@]1(C)CC(=O)[C@]2(O)[C@@]3(C)[C@@H](O)CCC(C)(C)[C@@H]3[C@H](O)[C@H](OC(C)=O)[C@@]2(C)O1 | 0.361 µM (active)
23 | COc1ccccc1N1CCN(CCCCNC(=O)c2ccc(-c3ccc(C(C)=O)cc3)cc2)CC1 | inactive
24 | CCN(CC)CCOc1ccccc1C(=O)CCc1ccccc1 | inactive
25 | O=[N+]([O-])c1cccc(S(=O)(=O)NCCNS(=O)(=O)c2cccc([N+](=O)[O-])c2)c1 | inactive
26 | C#C[C@]1(OC(C)=O)CC[C@H]2[C@@H]3CCC4=C/C(=N/O)CC[C@@H]4[C@H]3CC[C@@]21CC | 8.09 µM (active)
27 | CN(Cc1ccc(C(C)(C)C)cc1)Cc1cccc2ccccc12 | inactive
28 | NCCNC(=O)c1ccc(Cl)cn1 | inactive
29 | O=C(CCN1CCN2CCCC2C1)N1c2ccccc2Sc2ccc(Cl)cc21 (centres undefined) | inactive
30 | Oc1c(Cl)cc(Cl)c(Cl)c1Cc1c(O)c(Cl)cc(Cl)c1Cl | 1.61 µM (active)
31 | CO[C@]12C[C@@H](COC(=O)c3cncc(Br)c3)CN(C)[C@@H]1Cc1cn(C)c3cccc2c13 | inactive
32 | C=CCN1CCc2nc(N)sc2CC1 | inactive
33 | CCc1oc2ccccc2c1C(=O)c1cc(Br)c(O)c(Br)c1 | inactive
34 | Cl/C(=C\n1cncn1)c1ccc(Cl)cc1Cl | inactive
35 | N/C(=N\N=C\c1ccc(Cl)cc1)N/N=C/c1ccc(Cl)cc1 | inactive
36 | Cc1ccc2c(Br)cc(Br)c(O)c2n1 | inactive
37 | O=C(O)C1(C(=O)O)CCC1.[NH2-].[NH2-].[Pt+2] | inactive
38 | O=C(CN1CCN(Cc2ccc3c(c2)OCO3)CC1)N1c2ccccc2Sc2ccccc21 | 12.8 µM (active)
39 | CCCCCCCCCCCCCC[N+](C)(C)Cc1ccccc1 | 32.2 µM (active)
